# Values joined by “and” are separate entries in the source; they are usually repeats but may differ in a detail not shown here. Equal entries are not always repeated. Records with an inconclusive call do not appear. Active and inactive are the calls of the source. Unless noted, calls come from the whole dose curve; as a rule, active = well fitted curve in the direction sought with a large enough effect; inconclusive = small, poorly fitted or top-dose-only effect, or another doubt; inactive = no such curve, though single readings can be large; an effect the other way counts as inactive or inconclusive. Bridge positions count the residues as written; N and C are the ends. Square brackets hold non-standard residues; d marks the D form. Peptide text beside a SMILES is read from it. * marks the point of attachment. Octanoyl(6-Me) = CCC(C)CCCCC(=O)*; Dab = NCC[CH](N)C(=O)O
# How the values were obtained:
# [1] = Cell Viability - BJ (AID 421; calls by dose curve;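 note: potency is the fitted concentration of half-maximal effect; cells exposed to compound for 40 hours at 37 °C before readout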); settings: BJ fibroblast viability, qHTS
# In short: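 Cytotoxicity in human BJ foreskin fibroblasts is scored as loss of cellular ATP after a 40-hour exposure, measured by luciferase luminescence. Controls are DMSO and 100 uM tamoxifen.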
# [2] = Cell Viability - Jurkat (AID 426;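 active = dose-dependent loss of cell ATP signal giving a full or clear fitted curve, ranked by lower potency value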;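 note: potency is the fitted concentration of half-maximal effect; cells exposed to compound for 40 hours at 37 °C before ATP read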); settings: qHTS
# In short: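 Luminescent ATP read-out (CellTiter-Glo, 20 min at room temperature) after 40 hr compound exposure at 37 °C of Jurkat E6-1 cells, 5000/well. Decreased ATP taken as cytotoxicity; AC50 from standard Hill equation.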
# [3] = Cell Viability - Hek293 (AID 427;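 active = compounds whose dose-response curve shows a full or clear partial loss of cell viability, called from curve shape rather than a numeric limit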;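 note: potency is the fitted concentration of half-maximal effect; cells exposed to compound for 40 hours at 37 °C before reading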); settings: qHTS
# In short: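 qHTS, human embryonic kidney (adenovirus-transformed) cells; 40 hr cpd, 37 °C; CellTiter-Glo ATP luminescence. Norm: DMSO = 0, 100 uM tamoxifen = 100% inhibition. Hill-fit AC50.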
# [4] = Cell Viability - MRC5 (AID 434; calls by dose curve;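 note: potency is the fitted concentration of half-maximal effect; cells exposed to compound for 40 hours at 37 °C; potency reflects cytotoxicity seen as loss of intracellular ATP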); settings: MRC5 lung fibroblast viability, qHTS
# In short: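 ATP luminescence read-out (CellTiter-Glo, 20 min RT) after 40 hr, 37 °C compound exposure of 1500 MRC5 cells/well. Data normalized to DMSO (basal) and 100 uM tamoxifen (100% inhibition); AC50 from standard Hill equation.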
# [5] = qHTS Assay for Identification of Small Molecule Inducers of Hypoxia Response (AID 2120; active = well fitted curve in the direction sought with a large enough effect in the signal ratio, with a control signal flat, not every such curve was filed as active; the % refers to the signal ratio; note: 0% is about no effect)
# In short: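 Read-out: CCF4 FRET emission ratio 460nm/530nm (excitation 405nm), converted to %Activity, with AC50 fitted across a compound titration. ME-180 cells carried an HRE-driven beta-lactamase reporter; compound exposure 17 h, 37 degrees C.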
# [6] = qHTS assay for small molecule agonists of retinoid X receptor alpha signaling (AID 588544); settings: HEK293T RXRa-UAS-bla, beta-lactamase reporter, 18 h; 530 nm emission
# [7] = molecular target: Thyroid hormone receptor beta (Homo sapiens) (UniProt P10828); assay: qHTS assay for small molecule agonists of thyroid hormone receptor beta signaling (AID 588545; calls by dose curve;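 note: 0% = DMSO only and 100% = 10 nM T3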)
# In short: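 TR-UAS-bla GripTite HEK 293 cells (2500/well, medium with 2% charcoal/dextran FBS) were treated in agonist mode for 18 h at 37 C, titrated. Beta-lactamase was read by CCF4 ratio after 2 h; normalized to 10 nM T3 (100%) and DMSO, Hill-fitted for EC50 and efficacy.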
# [8] = qHTS assay for small molecule antagonists of retinoid X receptor alpha signaling (AID 588546; active = well fitted inhibition curve with a large enough effect in the signal ratio, with a control signal flat, not every such curve was filed as active; the % refers to the signal ratio;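 note: cells stimulated with 9-cis-retinoic acid as agonist; % is set by controls: 0 for no effect and ±100 for the full control effect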); settings: HEK293T RXRa-UAS-bla, beta-lactamase ratio, antagonist mode; measured here: W530 green channel, cytotoxicity proxy
# In short: (§1)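 Beta-lactamase reporter inhibition, read as CCF4 fluorescence ratio (ex 405, em 460/530 nm) after 2 h at RT. HEK293T UAS-bla cells, 2500/well, were stimulated with 9-cis-RA at 500 or 100 nM final alongside test compound for 18 h at 37 C.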
# [9] = molecular target: Retinoic acid receptor RXR-alpha (Homo sapiens) (UniProt P19793); assay: as above; settings: HEK293T RXRa-UAS-bla, beta-lactamase ratio, antagonist mode
# In short: as §1
# [10] = qHTS assay for environmental chemicals that activate the Aryl hydrocarbon Receptor (AhR) signaling pathway (AID 651777); settings: 1A2-DRE human hepatoma cells, luciferase, 24 h; activation: stronger effect = higher value; note: % of control where 0% means no effect; nearly all actives have a fitted effect of over 15% in size
# In short: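 Luminescence read-out: One-Glo added for 30 min at RT after 24 hr compound treatment (37 C, 5% CO2) of human hepatoma cells expressing a DRE/CYP1A2 promoter–luciferase reporter; increased signal indicates AhR activation.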
# [11] = molecular target: Peroxisome proliferator-activated receptor alpha (Homo sapiens) (UniProt Q07869); assay: qHTS assay for small molecule agonists of the peroxisome proliferator-activated receptor alpha (PPARalpha) signaling pathway (AID 651778); settings: PathHunter PPARalpha complementation, chemiluminescence, 6 h; max response: stronger effect = higher value; note: % of control where 0% means no effect
# In short: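 Enzyme-fragment complementation assay in which ligand-bound PPARalpha translocates and forms an active enzyme that generates chemiluminescence. Cells were plated overnight, exposed to compound for 6 hr at 37 C, and then given detection reagent for 60 min at room temperature.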
# [12] = qHTS assay for small molecule agonists of the antioxidant response element (ARE) signaling pathway measured by Nrf2-dependant transcriptional activity (AID 720636; active = well fitted curve in the direction sought with a large enough effect in the repeat runs; an effect the other way counts as inactive or inconclusive;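 note: HepG2 cells with an ARE-driven luciferase reporter; % of control where 0% means no effect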)
# In short: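 HepG2 ARE-luc reporter line, 1% dialyzed FBS; 6 hr attachment at 37 C, compound pinned in, 16 hr at 37 C/5% CO2; ONE-Glo, 30 min RT, luminescence read.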
# [13] = qHTS assay for small molecule agonists of the antioxidant response element (ARE) signaling pathway measured by Nrf2-dependant transcriptional activity - cell viability counter screen (AID 720653; active = well fitted curve in the direction sought with a large enough effect in the repeat runs; an effect the other way counts as inactive or inconclusive; note: % is set by controls: 0 for no effect and ±100 for the full control effect); settings: ARE-bla HepG2 viability, CellTiter-Glo ATP luminescence, 16 h; max response: stronger effect = lower value
# In short: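 ARE-bla HepG2 cells treated with compounds for 16 h at 37C; this counter screen measures viability as intracellular ATP by CellTiter-Glo luminescence after 30 min at room temperature.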
# [14] = qHTS assay for cell viability of HEK293 cells (AID 743288); settings: ATP luminescence (CellTiter-Glo), 18 h; max response: stronger effect = lower value; note: % is set by controls: 0 for no effect and ±100 for the full control effect; nearly all actives have a fitted effect of over 50% in size
# In short: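 Readout is luciferase-coupled ATP content (CellTiter-Glo luminescence, 30 min room temperature) as a measure of metabolically competent cells. Parental HEK293 cells were plated 5 h or more before compound addition, then treated 18 h at 37 C.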
# [15] = qHTS assay for cell viability of the p53RE-bla HCT-116 cell line (AID 743292); note: % is set by controls: 0 for no effect and ±100 for the full control effect; nearly all actives have a fitted effect of over 55% in size
# In short: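 Luminescent ATP quantitation (CellTiter-Glo) served as the viability read-out; reagent was added after 16 h compound exposure at 37 C and read after 30 min at room temperature. Cells: p53RE-bla HCT-116, 4,000 per well.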
# [16] = molecular target: Glutathione peroxidase 1 (Homo sapiens) (UniProt P07203); assay: Primary qHTS Assay for Inhibitors of Recombinant Selenoprotein Glutathione Peroxidase 1 (GPX1) (AID 1845191); note: nearly all actives have a fitted effect of over 65% in size; note: potency is the fitted concentration of half-maximal effect; for activity, negative = inhibition: % is set by controls: 0 for no effect and ±100 for the full control effect
# In short: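 GR-coupled readout: NADPH consumption tracked by fluorescence, ex 340/em 450 nm, at t=0 and after 15 min at RT. Final mix 10 nM GPX1, 1 mM GSH, 0.5 mM CHP, 0.5 mM NADPH, 100 nM GR, 0.01% BSA, following 30 min enzyme–compound preincubation.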
# [17] = molecular target: Nuclear receptor subfamily 1 group I member 2 (Rattus norvegicus) (UniProt Q9R1A7); assay: qHTS assay for small molecule activators of the rat pregnane X receptor (rPXR) signaling pathway (AID 651751; call rule not given here; note: 0% is about no effect); settings: rPXR reporter cells, luciferase (One-Glo), 24 h
# [18] = molecular target: Phospholipid hydroperoxide glutathione peroxidase GPX4 (Homo sapiens) (UniProt P36969); assay: Primary qHTS Assay for Inhibitors of Recombinant Selenoprotein Glutathione Peroxidase 4 (GPX4) (AID 1845192); note: nearly all actives have a fitted effect of over 65% in size; note: potency is the fitted concentration of half-maximal effect
# In short: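 Steps: GPX4 plus compound, 30 min RT; add GR/GSH/NADPH master mix; start with cumene hydroperoxide; read 340/450 nm fluorescence at 0 and 15 min. Finals were 200 nM GPX4, 1 mM GSH, 0.5 mM CHP, 0.5 mM NADPH, 100 nM GR.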
# [19] = qHTS profiling for inhibitors of Plasmodium falciparum proliferation (AID 504749); note: potency is the fitted concentration of half-maximal effect;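 for activity, negative = inhibition: 0% = DMSO vehicle and full inhibition = artemisinin control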; for all read-outs here: nearly all actives have a fitted effect of over 60% in size; settings: P. falciparum in erythrocytes, SYBR Green DNA, 72 h; for activity, negative = inhibition: at 28.7 µM (top of the series)
# In short: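 SYBR Green fluorescence (ex 485 nm, em 535 nm) reports parasite DNA after 72 h compound exposure of infected red cells at 0.3% parasitemia, 2.5% hematocrit; signal normalized to 0.29 uM artemisinin and vehicle wells.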
# [20] = qHTS drug screen for cell cycle checkpoint inhibitors in PARPi-resistant BRCA-mutant ovarian cancer cell lines. (AID 1963452; calls by dose curve; note: potency is the fitted concentration of half-maximal effect); settings: PEO1/OlaR viability, CellTiter-Glo luminescence, 96 h; for Z-AUC: stronger effect = lower value
# In short: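 PEO1, PEO4 and PEO1/OlaR ovarian cancer cells, 600 per well, exposed 96 h at 37C to a dilution series. Viability read by CellTiter-Glo luminescence, normalized to DMSO and empty wells; activity summarized as Z-AUC.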
# [21] = measured here: PEO1 parental Z-AUC
# Sequence of Glutathione peroxidase 1 (Homo sapiens) (P07203 whole entry, looked up): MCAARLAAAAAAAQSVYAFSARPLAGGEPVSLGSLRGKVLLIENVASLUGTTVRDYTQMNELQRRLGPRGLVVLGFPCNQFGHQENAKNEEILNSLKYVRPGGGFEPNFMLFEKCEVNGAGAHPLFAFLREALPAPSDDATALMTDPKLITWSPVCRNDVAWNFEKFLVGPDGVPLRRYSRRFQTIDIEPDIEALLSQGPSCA
# Sequence of Retinoic acid receptor RXR-alpha (Homo sapiens) (P19793 whole entry, looked up): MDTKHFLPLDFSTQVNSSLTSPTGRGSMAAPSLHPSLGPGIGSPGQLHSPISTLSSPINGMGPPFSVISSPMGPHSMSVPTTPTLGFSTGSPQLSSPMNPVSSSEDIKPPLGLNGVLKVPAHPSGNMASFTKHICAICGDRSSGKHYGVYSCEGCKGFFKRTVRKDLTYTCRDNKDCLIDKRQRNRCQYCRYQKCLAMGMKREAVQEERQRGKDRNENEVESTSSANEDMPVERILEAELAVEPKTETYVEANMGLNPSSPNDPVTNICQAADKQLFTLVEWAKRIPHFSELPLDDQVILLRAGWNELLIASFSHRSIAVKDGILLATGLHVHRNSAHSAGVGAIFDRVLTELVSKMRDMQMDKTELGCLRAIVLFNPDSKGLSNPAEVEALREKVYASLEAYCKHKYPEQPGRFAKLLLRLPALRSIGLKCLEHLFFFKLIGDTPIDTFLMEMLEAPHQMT
# Sequence of Phospholipid hydroperoxide glutathione peroxidase GPX4 (Homo sapiens) (P36969 whole entry, looked up): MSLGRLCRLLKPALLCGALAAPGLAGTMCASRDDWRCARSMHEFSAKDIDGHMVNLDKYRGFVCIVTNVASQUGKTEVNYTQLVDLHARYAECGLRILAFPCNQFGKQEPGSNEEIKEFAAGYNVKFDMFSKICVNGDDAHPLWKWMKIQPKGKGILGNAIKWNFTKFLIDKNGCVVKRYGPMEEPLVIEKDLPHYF
# Sequence of Nuclear receptor subfamily 1 group I member 2 (Rattus norvegicus) (Q9R1A7 whole entry, looked up): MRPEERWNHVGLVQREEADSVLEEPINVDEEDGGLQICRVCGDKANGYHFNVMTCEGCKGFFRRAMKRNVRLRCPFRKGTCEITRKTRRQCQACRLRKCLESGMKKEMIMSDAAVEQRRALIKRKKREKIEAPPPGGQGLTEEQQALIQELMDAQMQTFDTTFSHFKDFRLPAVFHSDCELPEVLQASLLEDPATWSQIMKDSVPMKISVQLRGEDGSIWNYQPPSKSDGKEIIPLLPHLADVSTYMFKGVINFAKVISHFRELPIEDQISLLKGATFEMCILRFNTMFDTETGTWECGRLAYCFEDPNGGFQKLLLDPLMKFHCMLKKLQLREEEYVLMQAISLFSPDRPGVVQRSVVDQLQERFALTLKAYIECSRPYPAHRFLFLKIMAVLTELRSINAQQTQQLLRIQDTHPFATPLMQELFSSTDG
# Sequence of Peroxisome proliferator-activated receptor alpha (Homo sapiens) (Q07869 whole entry, looked up, the tested form may be a part): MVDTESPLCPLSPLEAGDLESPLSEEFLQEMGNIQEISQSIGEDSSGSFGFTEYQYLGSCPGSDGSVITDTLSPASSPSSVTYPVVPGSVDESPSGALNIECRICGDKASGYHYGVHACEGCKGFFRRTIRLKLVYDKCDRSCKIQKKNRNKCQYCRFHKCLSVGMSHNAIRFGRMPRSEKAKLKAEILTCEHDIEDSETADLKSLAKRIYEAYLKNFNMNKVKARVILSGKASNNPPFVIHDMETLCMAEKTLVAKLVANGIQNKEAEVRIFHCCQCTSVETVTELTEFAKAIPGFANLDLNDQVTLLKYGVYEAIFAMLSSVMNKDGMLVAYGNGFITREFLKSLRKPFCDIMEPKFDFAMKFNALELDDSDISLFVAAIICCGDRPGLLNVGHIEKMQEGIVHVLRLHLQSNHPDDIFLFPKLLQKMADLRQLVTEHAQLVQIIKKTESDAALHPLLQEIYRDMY
# Sequence of Thyroid hormone receptor beta (Homo sapiens) (P10828 whole entry, looked up): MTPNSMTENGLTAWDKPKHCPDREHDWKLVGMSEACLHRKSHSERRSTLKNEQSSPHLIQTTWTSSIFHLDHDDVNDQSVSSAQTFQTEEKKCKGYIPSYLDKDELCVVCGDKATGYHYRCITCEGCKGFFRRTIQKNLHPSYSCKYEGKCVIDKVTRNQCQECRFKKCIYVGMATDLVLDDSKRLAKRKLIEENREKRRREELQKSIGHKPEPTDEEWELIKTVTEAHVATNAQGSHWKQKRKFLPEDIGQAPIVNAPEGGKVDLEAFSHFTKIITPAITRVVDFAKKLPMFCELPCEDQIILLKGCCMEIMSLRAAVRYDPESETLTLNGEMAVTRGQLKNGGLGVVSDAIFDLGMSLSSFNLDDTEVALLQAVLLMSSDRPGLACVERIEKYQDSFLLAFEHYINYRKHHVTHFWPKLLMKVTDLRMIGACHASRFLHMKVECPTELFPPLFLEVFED
smiles,measurement,setting,value
O=C1CCc2ccccc2O1,Potency,[1],> 92 µM (inactive)
same,Potency,[2],> 92 µM (inactive)
same,Potency,[3],> 92 µM (inactive)
same,Potency,[4],> 92 µM (inactive)
same,outcome,[5],inactive
same,max response,[6],-3.26%
same,outcome,[7],inactive
same,max response,[8],-3.35%
same,max response,[9],0.0036% (inactive)
same,activation,[10],0.95% (inactive)
same,max response,[11],0.979% (inactive)
same,Potency,[12],inactive
same,max response,[13],2.06% (inactive)
same,max response,[14],-0.285% (inactive)
same,Potency,[15],inactive
same,Potency,[16],inactive
same,max response,[17],3.11% (inactive)
CC(=O)NC(C=O)C(O)C(O)[C@H](O)CO (stereo not given in full),Potency,[16],inactive
same,Potency,[18],inactive
Nc1nc(Cl)nc2c1ncn2C1CC(O)C(CO)O1 (stereo not given),Potency,[16],inactive
same,Potency,[18],inactive
O=NCc1ccc([N+](=O)[O-])o1,Potency,[16],inactive
same,Potency,[18],inactive
same,"activity, negative = inhibition",[19]; parasite line A,-23.3% (inactive)
same,"activity, negative = inhibition",[19]; parasite line B,5.01% (inactive)
C/C(O)=C(\C#N)C(=O)Nc1ccc(C(F)(F)F)cc1,Potency,[16],inactive
same,Potency,[18],inactive
same,Z-AUC,[20],-1.06 (inactive)
same,Z-AUC,[20]; [21],0.703
same,Z-AUC,[20]; measured here: PEO4 Z-AUC,-0.074
CC1(C)C[C@H]1C(=O)N/C(=C\CCCCSC[C@@H](N)C(=O)O)C(=O)O,Potency,[16],inactive
same,Potency,[18],inactive
CN(C)CCCOc1ccc(-c2ccc3ncc4c(c3c2)n(C2CCOCC2)c(=O)n4C)cn1,Potency,[16],inactive
same,Potency,[18],inactive
same,Potency,[20],3.01 µM (active)
same,Z-AUC,[20]; [21],-1.35
same,Z-AUC,[20]; measured here: PEO4 Z-AUC,-1.31
N=C(N)c1ccc(OCCCOc2ccc(C(=N)N)cc2Br)c(Br)c1,Potency,[16],inactive
same,Potency,[18],inactive
Cc1c(OCC(F)(F)F)ccnc1C[S@@](=O)c1nc2ccccc2[nH]1,Potency,[16],10.1 µM (active)
same,Potency,[18],10 µM (active)
Cc1cccc(O)c1,max response,[8],-8.57% and -4.8%
same,max response,[9],-27.1% (inactive) and -3.41% (inactive)
same,activation,[10],3.54% (inactive) and 0.802% (inactive)
same,max response,[11],-4.41% (inactive) and -2.22% (inactive)
same,Potency,[12],inactive
same,max response,[13],2.52% (inactive) and 7.45% (inactive)
same,max response,[14],-15.7% (inactive) and -2.81% (inactive)
same,Potency,[15],inactive
same,Potency,[16],inactive
same,Potency,[18],inactive
same,max response,[17],-3.23% (inactive) and 0.598% (inactive)
COCC1=C(C(=O)OC(C)OC(=O)OC(C)C)N2C(=O)[C@@H](NC(=O)/C(=N/OC)c3csc(N)n3)[C@H]2SC1 (stereo not given in full),Potency,[16],9.04 µM (active)
same,Potency,[18],10 µM (active)
CC(=O)O[C@@]12CO[C@@H]1C[C@H](O)[C@@]1(C)C(=O)[C@H](O)C3=C(C)[C@@H](OC(=O)C(O)[C@@H](NC(=O)OC(C)(C)C)c4ccccc4)C[C@@](O)([C@@H](OC(=O)c4ccccc4)[C@H]21)C3(C)C (stereo not given in full),Potency,[16],inactive
same,Potency,[19]; parasite line A,0.0316 µM (active)
same,Potency,[19]; parasite line B,0.0282 µM (active)
CCC(C)CCCCC(=O)NC(CCN)C(=O)NC(C(=O)NC(CCN)C(=O)NC1CCNC(=O)C(C(C)O)NC(=O)C(CCN)NC(=O)C(CCN)NC(=O)C(CC(C)C)NC(=O)C(Cc2ccccc2)NC(=O)C(CCN)NC1=O)C(C)O (stereo not given) ({Octanoyl(6-Me)}-[Dab]T[Dab][Dab][Dab]FL[Dab][Dab]T; lactam 4-C; configuration not given here),Potency,[16],inactive
same,Potency,[18],inactive
same,"activity, negative = inhibition",[19]; parasite line B,12% (inactive)
Cc1cc(CC(C)CC(C)(C)C)n(O)c(=O)c1 (stereo not given),Potency,[16],inactive
same,Potency,[19]; parasite line A,1.78 µM (active)
same,Potency,[19]; parasite line B,1 µM (active)
CCCCCCCCCCCCC[N+](C)(C)Cc1ccccc1,Potency,[16],inactive
same,Potency,[18],inactive

# Reference: PubChem BioAssay (NCATS)
